Laboratory results reported in PubChem BioAssay (NCI).
This is part of a sample that, as a whole, favours compounds with a hit. Of some 83,000 tested, about 20% had one in any assay.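 For each line, cells grew in 96-well plates with the test compound present at a single concentration for 48 hours.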 Unmarked numbers belong to inactive results. Activity calls are given as the source filed them. How the source made its calls: active means growth percent below 10; inactive means the rest.

Assays:
Assay in all cases: NCI-60 one-dose screen, 48 h (100 = growth as untreated, 0 = no growth, -100 = all killed)
NCI-H23 lung = conditions: 10 µM unless noted
NCI-H226 lung = conditions: 10 µM unless noted
NCI-H322M lung = conditions: 10 µM unless noted
HOP-62 NSCLC = conditions: 10 µM unless noted
NCI-H460 lung = conditions: 10 µM unless noted
HOP-92 NSCLC = conditions: 10 µM unless noted
NCI-H522 lung = conditions: 10 µM unless noted
A549/ATCC NSCLC = conditions: 10 µM unless noted
786-0 renal = conditions: 10 µM unless noted
COLO 205 colon = conditions: 10 µM unless noted
DU-145 prostate = conditions: 10 µM unless noted
K-562 leukemia = conditions: 10 µM unless noted
MALME-3M melanoma = conditions: 10 µM unless noted
MDA-MB-231 breast = conditions: 10 µM unless noted
RXF 393 renal = conditions: 10 µM unless noted
SF-268 CNS = conditions: 10 µM unless noted
SF-295 CNS = conditions: 10 µM unless noted
SF-539 CNS = conditions: 10 µM unless noted
M14 melanoma = conditions: 10 µM unless noted
UACC-257 melanoma = conditions: 10 µM

| SMILES | growth (NCI-H23 lung) | growth (NCI-H226 lung) | growth (NCI-H322M lung) [%] | growth (HOP-62 NSCLC) | growth (NCI-H460 lung) | growth (HOP-92 NSCLC) | growth (NCI-H522 lung) | growth (A549/ATCC NSCLC) [%] | growth (786-0 renal) | growth (COLO 205 colon) | growth (DU-145 prostate) | growth (K-562 leukemia) | growth (MALME-3M melanoma) | growth (MDA-MB-231 breast) | growth (RXF 393 renal) | growth (SF-268 CNS) | growth (SF-295 CNS) | growth (SF-539 CNS) | growth (M14 melanoma) | growth (UACC-257 melanoma) [%] |
| --- | --- | --- | --- | --- | --- | --- | --- | --- | --- | --- | --- | --- | --- | --- | --- | --- | --- | --- | --- | --- |
| C=C1C(=O)O[C@H]2[C@H]1CC/C(COC(=O)NCCc1ccc(OC)cc1)=C\CC[C@@]1(C)O[C@@H]21 | 66.6% | 0.324% (active) | 88.4 | 62.6% | 68.7% | 21.9% | -64.6% (active) | 64.1 | -31.9% (active) | -52.6% (active) | -12.2% (active) | 2.33% (active) | -8.71% (active) | 1.63% (active) | -30.6% (active) | 45.9% | 80.3% | 26.6% | 25.1% |  |
| O=C(Nc1ccc(F)c(Cl)c1)c1n[nH]c(=O)c2ccccc12 | 106% | 97.2% | 113 | 102% | 107% | 96.9% | 99.6% | 91.8 | 115% | 105% | 131% | 99.8% | 125% | 98.3% | -29.4% (active) | 99.4% | 84.8% | 124% | 115% |  |
| CCCCCCCCCCC/C=C\C[C@H](O)C/C=C1/C(=O)C=C[C@@H]1C/C=C\CCCC(=O)OC | -25.2% (active) | -45.9% (active) | 69.8 | -16.1% (active) | -31.4% (active) | -13.6% (active) | -41.9% (active) | 15.6 | -3.32% (active) | -45.9% (active) | 13.3% | 2.5% (active) | -2.61% (active) | -18.2% (active) | -72.8% (active) | 7.18% (active) | -16% (active) | -46.2% (active) | -31.9% (active) |  |
| COC(=O)CCCCCCN=Cc1c(O)c(O)c(C(C)C)c2cc(C)c(-c3c(C)cc4c(C(C)C)c(O)c(O)c(C=NCCCCCCC(=O)OC)c4c3O)c(O)c12 | 19.5% | 77.3% | 45.2 | 24% | 6.7% (active) | 7.71% (active) | -6.49% (active) | 29.7 | 29% | 15.7% | 30.6% | 10.5% | 68.5% | 11.9% | 36.2% | 32.8% | 7.26% (active) | 15.2% | 27% |  |
| Nc1c(C(=O)Nc2cccc(Cl)c2Cl)sc2nc3c(cc12)C(=O)CCC3 | 76.1% | 87% | 76.7 | 95.3% | 20% | 91.5% | 12.5% | 37.5 | 92.4% | 25.8% | 96.2% | 42.1% | 68.6% | 71.8% |  | 103% | 35.8% | 105% | 80.8% | 76.9 |
| COC(=O)CCCCN=Cc1c(O)c(O)c(C(C)C)c2cc(C)c(-c3c(C)cc4c(C(C)C)c(O)c(O)c(C=NCCCCC(=O)OC)c4c3O)c(O)c12 | 15.6% | 41.4% | 25.4 | 27.3% | 5.03% (active) | -10.1% (active) | -0.222% (active) | 21 | 21.7% | 10.2% | 24.3% | 10.3% | 42.5% | 6.38% (active) | 8.84% (active) | 24.2% | 2.79% (active) | 24.2% | 22.9% |  |
| COc1ccc(C2NC3=C(CCCC3)C(C#N)(C#N)C2(C#N)C#N)cc1 (configuration not stated) | 91.4% | 97% | 109 | 94.6% | 97.6% | 103% | 23.8% | 106 | 88.1% | 11.8% | 94.2% | 12.5% | 71.6% | 70.1% | 93.8% | 97.8% | 99.7% | 101% | 90.7% |  |
| N#Cc1c(NC(=O)c2ccc([N+](=O)[O-])o2)[n+]([O-])c2cc(F)c(F)cc2[n+]1[O-] | 99% | 108% | 119 | 123% | 110% | 96.6% | 101% | 116 | 110% | 132% | 126% | 92.2% | 125% | 114% | 1.39% (active) | 120% | 97% | 137% | 112% |  |
